VDR inhibitor – vitamin D3 receptor (human) inhibition | P11473 | VDR-SRC2-3 peptide fluorescence polarization, 2 h | Potency, µM, without a hit: max response, negative = inhibition, hits mostly inhibitors | hit rate 0.93% among 400,000; further: potency means the concentration at half of the fitted maximal effect; on the % scale 0 is the no-effect control and ±100 the full control effect
Target sequence (P11473 whole entry, looked up): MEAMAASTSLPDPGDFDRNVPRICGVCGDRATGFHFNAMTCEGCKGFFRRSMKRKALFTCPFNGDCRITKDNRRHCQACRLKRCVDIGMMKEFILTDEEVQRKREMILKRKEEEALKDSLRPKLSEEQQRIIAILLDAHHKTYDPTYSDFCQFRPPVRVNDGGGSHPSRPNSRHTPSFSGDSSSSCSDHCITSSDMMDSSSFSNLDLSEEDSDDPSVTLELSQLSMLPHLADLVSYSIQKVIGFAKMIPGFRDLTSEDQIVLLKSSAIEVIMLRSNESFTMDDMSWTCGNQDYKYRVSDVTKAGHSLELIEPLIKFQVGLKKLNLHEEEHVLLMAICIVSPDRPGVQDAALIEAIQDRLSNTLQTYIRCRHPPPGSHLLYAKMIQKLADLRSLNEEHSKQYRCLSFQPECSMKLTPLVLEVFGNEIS
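Reagent solutions, kept cold and dark, are dispensed first; compounds are then pinned in at 23 nl, plates briefly spun, and incubated 2 h at ambient temperature. Inhibition of VDR–SRC2-3 peptide binding is read by fluorescence polarization.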
PLK1 PBD block – blocks phosphopeptide binding to human PLK1 polo-box domain | hit rate 2.8% among 360,000 | Potency, µM, for the others: max response, negative = inhibition, usual class: inhibitors | Plk1 PBD binding of FITC phosphopeptide, fluorescence polarization | P53350; further: potency means the concentration at half of the fitted maximal effect; series mostly up to about 57 µM; on the % scale 0 is the no-effect control and ±100 the full control effect; nearly all actives have a fitted effect of over 65% in size
TSHR antag – human thyrotropin receptor antagonism | P16473 | activity change, negative = inhibition, % at 11.5 µM | hit rate 0.2% among 330,000 | TSHR-expressing cells, TSH-stimulated cAMP HTRF, 2 h; stronger effect = lower value;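 active means activity change below a set negative limit, meaning inhibition stronger than a set level, cut at about -70% in these data; inconclusive means activity change between two set negative limits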; further: on the % scale 0 is the no-effect control and ±100 the full control effect
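Competitive HTRF cAMP read-out (cryptate anti-cAMP antibody, cAMP-d2; 30 min, room temperature) in freshly harvested TSHR cells. Compounds added before TSH at EC80 (4nM final), followed by 2 hours' incubation at 37 deg C.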
uPA generation – inhibitors of cell surface uPA generation; cell surface uPA generation assay, qHTS; Potency, µM (top dose mostly 38.3 µM), for the others: at the top dose activity change, negative = inhibition, actives largely listed as inhibitors; hit rate 0.31% among 330,000; active means well fitted inhibition curve with a large enough effect; inconclusive means small, poorly fitted or top-dose-only effect; inactive means no such curve, though single readings can be large or run the other way; tested in mouse RAW 264.7 cells; further: potency means the concentration at half of the fitted maximal effect; on the % scale 0 is the no-effect control and ±100 the full control effect; nearly all actives have a fitted effect of over 55% in size
TSG101-PTAP inh – blocks PTAP/TSG101 interaction to inhibit HIV-1 budding; Potency, µM (highest dose often 115 µM), without a hit: at the top dose activity change, negative = inhibition, hits mostly inhibitors; 340,000 tested, under 10 active; Fluorescence polarization, FITC-PTAP peptide / Tsg101 binding; active means well fitted inhibition curve with a large enough effect in the main read-out, with a control signal flat, not every such curve was filed as active; inconclusive means small, poorly fitted or top-dose-only effect, or effect the other way, or a change in a side signal; inactive means no such curve, though single readings can be large or run the other way; further: potency means the concentration at half of the fitted maximal effect; % of control where 0% means no effect
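Steps: Tsg101 binding domain dispensed (10 uM final), compounds pinned in DMSO, FITC-labeled PTAP-motif peptide added (50 nM final); after 20 min binding at room temperature, polarization measured.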
Active calls of the source: *; u = inconclusive; x = no result shown. An excerpt weighted towards active compounds, which were near 3.1% of everything screened. Unless noted, the call rests on the fitted dose curve; in most records, active means well fitted curve in the direction sought with a large enough effect; inconclusive means small, poorly fitted or top-dose-only effect, or another doubt; inactive means no such curve, though single readings can be large; an effect the other way counts as inactive or inconclusive.

SMILES | VDR inhibitor | PLK1 PBD block | TSHR antag | uPA generation | TSG101-PTAP inh
CCC(=O)Nc1cccc(-c2nnc(SCC(=O)c3ccccc3)n2C)c1 | -12.3% | 26.7µM* | -6.1 | -1.6% | -9.3%
Nn1cnn(Cc2ccccc2)c1=S | -13.1% | 23.8µM* | -3.6 | 0.0% | 0.0%
O=C(CCl)N1c2ccccc2Oc2ccc3ccccc3c21 | 20µM* | 8.44µM* | x | -10.1% | u
C=CCOC(=O)/C(=C\c1cccc2ccccc12)NC(=O)c1ccccc1 | 15.1% | -9.1% | 10.8 | -1.9% | -2.2%
COc1ccc(C(=O)c2no[n+]([O-])c2C(=O)c2ccc(OC)cc2)cc1 | u | u | -3.9 | -16.0% | 12.4%
O=C(CCNC(=O)c1ccccc1Cl)N/N=C\c1ccc(O)cc1 | 22.4µM* | 11.9µM* | -3.6 | 3.1% | 1.6%
O=C(O)/C(=C\c1ccc(-c2ccccc2[N+](=O)[O-])o1)c1ccccc1 | -25.7% | 37.7µM* | -6.2 | -4.9% | 0.7%
CCOC(=O)N1CCC(NC(=O)c2cnn(-c3ccc(F)cc3F)c2C2CCN(C(=O)OC(C)(C)C)CC2)CC1 | -0.7% | x | x | x | x
CN(C)S(=O)(=O)c1cccc(NC(=O)COC(=O)COc2ccc(Br)cc2)c1 | -19.5% | 26.7µM* | -1.1 | 0.8% | -6.0%
COc1cccc(CNS(=O)(=O)c2c(C(=O)N3CCCCCC3)c(C)n(C)c2C)c1 | -15.8% | 26.7µM* | -8.6 | 2.7% | -8.0%
O=C(O)c1ccc(-n2cccc2/C=C2/NC(=O)N(c3cccc(Cl)c3)C2=O)cc1 | -28.6% | 26.7µM* | -5.6 | 6.9% | 3.3%
O=C(Cn1c(=O)n(Cc2ccc(C(=O)NCc3ccc4c(c3)OCO4)cc2)c(=O)c2ccccc21)Nc1cccc(Cl)c1 | 4.3% | x | x | x | x
CN(Cc1ccco1)c1ncncc1-c1ccccc1C(F)(F)F | 50.1µM* | x | x | x | x
NC(=O)NOCc1ccc(F)cc1Cl | -10.7% | -0.7% | 6.5 | 4.9% | 2.3%
COc1cc(CCNC2=CC(=O)c3ncccc3C2=O)ccc1O | -16.0% | -8.6% | x | -11.4% | -7.3%
C/C(=N\Nc1ccc(F)cc1)c1ccc(N2CCOCC2)c(F)c1 | -0.3% | u | 1.7 | -7.3% | -3.6%
O=C1C=C(O)c2c(O)cccc2C1=O | x | x | 13.0 | x | x
CCCCCCn1c(=O)n2n(c1=O)C[C@]1(OC(=O)NCc3ccccc3)CN(S(=O)(=O)c3ccc(C)cc3)C[C@]1(O)C2 | x | -3.2% | x | x | x
COc1ccc(OCC(O)Cn2c(=N)n(CCN3CCCCC3)c3ccccc32)cc1 (stereo not drawn) | -10.9% | 2.67µM* | -8.7 | -11.5% | -7.3%
Cc1ccc(-n2nnnc2-c2cnoc2-c2cccc(F)c2)cc1 | 50.1µM* | 21.2µM* | -34.7 | -6.4% | -3.6%
COC(=O)c1cc(-c2ccc(OC)c(OC)c2)c2c(=O)[nH]c(=O)n(C)c2n1 | 44.4% | 2.7% | 6.4 | -11.4% | 0.5%
Cc1ccc(S(=O)(=O)N2C[C@H]3N(C(=O)OC(C)C)N(C(=O)OC(C)C)C[C@H](OC(=O)NC4CCCC4)[C@@]3(O)C2)cc1 | x | -7.8% | x | x | x
COC(=O)c1sccc1S(=O)(=O)N(CC(=O)Nc1ccccc1)c1ccccc1 | 0.6% | x | x | x | x
CC1CCCC(NC(=O)CCS(=O)(=O)c2ccc3c(c2)NC(=O)CS3)C1C (stereo not drawn) | u | 29.9µM* | -7.2 | -3.4% | -1.2%
CCCCCCCC1=CC2=C(Cl)C(=O)C(C)(OC(C)=O)C(=O)C2=CO1 (stereo not drawn) | 50.1µM* | x | x | x | x
SMILES | VDR inhibitor | PLK1 PBD block | TSHR antag | uPA generation | TSG101-PTAP inh
Cc1ccc(Cl)cc1N1CCN(Cc2nc3ccsc3c(=O)[nH]2)CC1 | 3.1% | 29.9µM* | -7.9 | 2.8% | -5.9%
CCc1ccc(CN(Cc2cn[nH]c2-c2ccc(OC)cc2)C(=O)Nc2ccc(C)c(F)c2)cc1 | 14.6% | x | x | x | x
c1ccc(CCn2cnc3ccccc32)cc1 | 2.8% | 0.6% | -5.1 | -1.8% | 1.0%
Cc1ccc(Cn2cc(/C=C(/C#N)C(=O)Nc3cccc(Cl)c3)c3ccccc32)cc1 | -1.5% | x | x | x | x
O=C(NCCc1ccc(F)cc1)C(=O)NCC(c1ccco1)S(=O)(=O)c1cccs1 (stereo not drawn) | 9.8% | x | x | x | x
Cc1ccc(S(=O)(=O)NC(=O)c2ccc(-c3ccc(C)c4ccccc34)o2)cc1 | 79.4µM* | 26.7µM* | -12.0 | -17.8% | -6.1%
O=C(O)CCCCCN1C(=O)/C(=C\c2cn(-c3ccccc3)nc2-c2cccs2)SC1=S | -18.9% | 50.2% | 5.0 | -19.4% | -0.4%
O=C(NCCc1ccc(F)cc1)Nc1ccc2c(c1)OCO2 | -19.4% | 8.44µM* | 4.8 | 3.9% | -4.2%
Cc1ccc(C)c(N2CCN(C(=O)c3ccc4c(c3)N(Cc3ccc(F)cc3)C(=O)c3ccccc3S4=O)CC2)c1 (stereo not drawn) | -0.5% | x | x | x | x
COCCN1C(=O)N[C@@H](c2cccc(C(F)(F)F)c2)C(C(=O)OC)=C1C | u | 29.9µM* | x | 19.7% | 5.2%
Cc1ccc(NC(=O)Cn2nnc3sc4c(c3c2=O)CCCC4)c(C)c1 | 2.0% | x | x | x | x
O=C(COc1ccccc1)NNC(=O)COc1ccc([N+](=O)[O-])cc1 | -10.7% | -14.8% | -5.0 | -2.7% | -12.6%
Cn1c(CS/C(N)=N/N=C/c2ccccc2)c(Br)c(=O)n1-c1ccccc1 | 50.1µM* | 23.8µM* | -0.6 | -5.7% | 0.2%
Cc1cc(C)c(NC(=O)CSc2nnc(-c3ccco3)n2N)c(C)c1 | -7.6% | -0.2% | -5.3 | -0.9% | -4.8%
COCCn1c(C)cc(O)c(C(c2ccc(OC)cc2)N2CCCCC2)c1=O (stereo not drawn) | 0.2% | x | x | x | x
COc1ccc(Cn2c(=O)[nH]c3cc(C(=O)NCCC(C)C)ccc3c2=O)cc1 | -8.0% | x | x | x | x
CCOCCc1nn2c(=O)cc(COC(=O)c3ccc(NC(=O)c4ccc(F)cc4)cc3)nc2s1 | 14.4% | x | x | x | x
Cc1cccc(-n2c(C)cc(/C=C3\C(=N)N4N=C(CC(C)C)SC4=NC3=O)c2C)c1 | 1.0% | -13.8% | -6.9 | -4.3% | 0.3%
Cc1cc[n+](-c2[nH]c(=O)sc2/C=N/N=C(\[O-])c2ccccc2)cc1C | -21.9% | 23.8µM* | 4.4 | x | u
Cc1c(Cc2ccccc2)sc(NC(=O)Cc2ccccc2)c1C(N)=O | u | 10.6µM* | x | 3.4% | -4.0%
Cn1nc(C(F)(F)F)cc1Oc1ncc(C(F)(F)F)cc1Cl | 1.41µM* | -12.4% | 0.4 | 8.9% | -1.7%
CCN(CC)c1nn2c(=O)c(C(=O)NCc3ccc(N(C)C)cc3)cnc2s1 | 15.2% | x | x | x | x
CCCCOc1nnc(-c2ccc(OCC)cc2)c2ccccc12 | -6.7% | x | x | x | x
Cc1ccc(-c2cc(C(F)(F)F)n3ncc(C(=O)O)c3n2)cc1 | -22.4% | 29.9µM* | -1.7 | 3.0% | -2.7%
COc1ccc2c(CCNC(N)=S)c[nH]c2c1 | u | 18.9µM* | 2.6 | 7.8% | -8.9%
COc1ccccc1C(=O)NCCC(=O)Nc1ccc(OC(F)(F)F)cc1 | -20.7% | -4.0% | -95.4* | 5.4% | -0.5%
COc1cccc(OC)c1NC(=O)C1CCCN1C(=O)Nc1ccccc1Cl (stereo not drawn) | -18.7% | -21.1% | 1.8 | 5.9% | 1.2%
CCCCCCCCCC(=O)NC(CN1CCOCC1)[C@H](O)c1ccccc1 (stereo partly drawn) | 5.9% | x | -15.7 | x | x
COc1cc2c(cc1NC(=O)c1cncc(Br)c1)oc1ccccc12 | -9.6% | 26.7µM* | 0.8 | 0.9% | 1.5%
